Reference: PubChem BioAssay (NCI)
This is part of a sample that, as a whole, favours compounds with a hit. Of some 79,000 tested, about 15% had one in any assay. Unmarked numbers belong to inactive results. Activity calls are given as the source filed them. Rule as the data show it: active = growth inhibition above about 70%; inactive = the rest.

experiment: NCI Yeast Anticancer Drug Screen. Data for the mec2-1 strain (AID 157); conditions: S. cerevisiae mec2-1 strain, at 50.0 µM (retest, dose inferred, filed as 5.0), active compounds read high
How it was run: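 mec2-1 yeast strain, carrying an alteration in DNA damage repair or cell cycle control, was exposed to compounds; growth inhibition was measured relative to vehicle-treated controls.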

| Structure (SMILES) | growth inhibition |
| --- | --- |
| O=C(Cc1c2ccccc2cc2c1ccc1ccccc12)N(CCCl)CCCl | 97% (active) |
| CC[C@@]1(O)C(=O)OCc2c1cc1n(c2=O)Cc2cc3c(OC)cccc3nc2-1 | 92% (active) |
| CCOC(=O)NP(=O)(NNc1ccccc1)NNc1ccccc1 | 96% (active) |
| C=C1C(=O)O[C@@H]2C[C@@H](C)[C@@H]3C=CC(=O)[C@@]3(C)[C@@H](O)[C@H]12 | 19% |
| O=C(O)C(F)(F)F.[Ag] | 99% (active) |
| O=C(CBr)Nc1ccccc1 | 99% (active) |
| C1=C[N-]c2c3c(ccc2=C1)=CC=C[N-]3.C1=C[N-]c2c3c(ccc2=C1)=CC=C[N-]3.F[P-](F)(F)(F)(F)F.[Cu+2] | 99% (active) |
| O=[N+]([O-])/C=C/c1ccccc1Cl | 99% (active) |
| CCOP(=S)(OCC)SSSP(=S)(OCC)OCC | 62% |
| CCOC(=O)c1ccc(N=Cc2ccc(N(CCCl)CCCl)cc2C)cc1 | 22% |
| COc1ccc2c(c1)CCC(N1CCCC(=O)C1)C2 (stereo unspecified) | 17% |
| CCCCCCC(=O)[O][Hg][c]1ccccc1 | 100% (active) |
| CCC[CH2][Sn]1([CH2]CCC)[O]C(=O)c2cccnc2[S]1 | 97% (active) |
| C[AsH](C)CC[AsH](C)C.C[AsH](C)CC[AsH](C)C.C[AsH](C)CC[AsH](C)C.[Ni] | 99% (active) |
| O=c1[nH]c2ccccc2n1C1CCN(CCCC(c2ccc(F)cc2)c2ccc(F)cc2)CC1 | 11% |
| O=[C-]c1ccccc1[C-]=O.[Pd+2].c1ccc([PH+](c2ccccc2)c2ccccc2)cc1.c1ccc([PH+](c2ccccc2)c2ccccc2)cc1 | 54% |
